Data on 22 compounds can be found in PubChem BioAssay (NCATS).

Results filed as inconclusive are left out. The source made the active and inactive calls. Unless noted, the call rests on the fitted dose curve; in most records, active means well fitted curve in the direction sought with a large enough effect; inconclusive means small, poorly fitted or top-dose-only effect, or another doubt; inactive means no such curve, though single readings can be large; an effect the other way counts as inactive or inconclusive.

Assay [1] can be described thus: qHTS profiling for inhibitors of Plasmodium falciparum (3D7) proliferation (AID 743322).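 Further: infected erythrocytes exposed to compound for 72 h before lysis; 100% = DMSO vehicle wells and 0% = 0.29 µM artemisinin.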 To be noted: P. falciparum 3D7 proliferation; at 9.63 µM (top of the series). The essentials:
(§1)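 Erythrocytes infected with P. falciparum (0.3% parasitemia, 2.5% hematocrit) incubated with compounds 72 h at 37 C, 5% CO2. Lysis with saponin/Triton buffer containing SYBR Green I, overnight at room temperature in the dark; DNA fluorescence (485/535 nm) normalised to 0.29 uM artemisinin and DMSO.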
(qHTS replaces the single test concentration by a dilution series.)

Assay [2] is described as follows: qHTS profiling for inhibitors of Plasmodium falciparum (DD2) proliferation (AID 743323; call rule not given here). The following applies: lower = more inhibition; at 9.63 µM (top of the series). The essentials: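 1536-well qHTS; infected RBCs 0.3% parasitemia/2.5% Hct final; cpd 72 h 37 C 5% CO2; lysis buffer + SYBR Green I, o/n RT dark; FI 485/535; norm. to 0.29 uM artemisinin and DMSO, plate-stack corrected.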

A short description of assay [3]: qHTS profiling of the MIPE4 collection as inhibitors of Plasmodium falciparum (3D7) proliferation (AID 743344; call rule not given here;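 further: scaled between DMSO vehicle wells and 0.29 µM artemisinin as full inhibition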). To be noted: P. falciparum 3D7 in erythrocytes, SYBR Green DNA fluorescence, 72 h; at 9.64 µM (top of the series). In outline:
as §1

Assay [4] in a line: qHTS profiling of the MIPE4 collection as inhibitors of Plasmodium falciparum (DD2) proliferation (AID 743345; call rule not given here). The following applies: P. falciparum Dd2 in erythrocytes, SYBR Green DNA, 72 h; at 9.64 µM (top of the series). The essentials:
as §1

The nature of assay [5]: qHTS profiling of the MIPE4 collection as inhibitors of Plasmodium falciparum (DD2) proliferation (Rep 2) (AID 743346; call rule not given here). The following applies: P. falciparum Dd2 in erythrocytes, SYBR Green DNA, 72 h; at 9.64 µM (top of the series). The essentials:
as §1

Assay [6] is described as follows: qHTS profiling of the MIPE4 collection as inhibitors of Plasmodium falciparum (HB3) proliferation (AID 743347; call rule not given here;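 further: plate controls were DMSO vehicle wells for no effect and artemisinin wells for full effect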). To be noted: P. falciparum HB3 in erythrocytes, SYBR Green DNA, 72 h; at 9.64 µM (top of the series). In outline:
as §1

Assay [7] concerns the target Cytochrome P450 2C9 (Homo sapiens) (UniProt P11712). Briefly: qHTS Assay for Inhibitors and Substrates of Cytochrome P450 2C9 (AID 883). Further: nearly all actives have a fitted effect of over 60% in size. Further: potency means the concentration at half of the fitted maximal effect. The following applies: recombinant CYP2C9, luciferin-H luminescence, 60 min; series mostly up to 25.6 µM. In outline: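 CYP2C9 deoxyluciferin hydroxylation, 37C, 60 min with NADPH regeneration; 10nM enzyme, 100uM Luciferin-H (KM). Glo detection reagent stopped reaction; luminescence normalized to sulphaphenazole (57uM) full inhibition.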

Assay [8] concerns the target Cytochrome P450 2C19 (Homo sapiens) (UniProt P33261). Description: qHTS Assay for Inhibitors and Substrates of Cytochrome P450 2C19 (AID 899). Further: nearly all actives have a fitted effect of over 60% in size. Further: potency means the concentration at half of the fitted maximal effect. The following applies: recombinant CYP2C19, luciferin-H EGE luminescence; series mostly up to 57.1 µM. In outline: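 In 50mM KPO4, the reaction held 5nM enzyme and KM-level (10uM) Luciferin-H EGE; it ran 60 min at 37C after NADPH regeneration and a 10 min compound preincubation. Luminescence values were scaled to 57uM ketoconazole as complete inhibition.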

A short description of assay [9]: Cytotoxicity counterscreen for NFkB agonists and antagonists (AID 624476).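 Further: cells exposed to compound for 48 hours; on the % scale 0 is the no-effect control and ±100 the full control effect.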 To be noted: NFkB reporter cell line viability counterscreen; series mostly up to 15.4 µM. For orientation: Counterscreens check selectivity or assay interference.
The nature of assay [10]: qHTS Assay for Identification of Small Molecule Agonists for NFkB Signaling Pathway. (AID 624478). Further: 0% is about no effect. The following applies: NFkB pathway reporter cell assay, agonist mode, cells co-stimulated with 10 pM TNF alpha; series mostly up to 15.4 µM. In outline:
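NFkB-bla ME-180 cells (beta-lactamase reporter under NFkB response element) were plated overnight, treated with compound plus TNF alpha at 10 pM final (its EC50) for 5 hrs at 37 C, then loaded with LiveBLAzer substrate for 2 hrs.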

A short description of assay [11]: qHTS Assay for Identification of Small Molecule Antagonists for NFkB Signaling Pathway. (AID 624479; calls by dose curve; further: on the % scale 0 is the no-effect control and ±100 the full control effect). To be noted: NFkB pathway reporter cell assay, antagonist mode; series mostly up to 12.8 µM.
Assay [12] in a line: qHTS Assay for Identification of Small Molecule Agonists for Hypoxia Response Element Signaling Pathway (AID 914; active means well fitted activation curve with a large enough effect in the signal ratio, with a control signal flat, not every such curve was filed as active; the % refers to the signal ratio; further: potency means the concentration at half of the fitted maximal effect; on activation: % of control where 0% means no effect). To be noted: ME-180 HRE-bla reporter, beta-lactamase ratio, CoCl2, 17 h; activation: stronger effect = higher value. In outline: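 Compounds in a titration series were added to ME-180 reporter cells alongside an EC50 level of CoCl2. After 17 hours, beta-lactamase activity was read as the 460nm/530nm emission ratio of CCF4, giving AC50 values.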

Assay [13] in a line: AP1 Signaling Pathway (AID 357; active means well fitted curve in either direction with a large enough effect, not every such curve was filed as active;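 further: ME-180 reporter cells stimulated with EGF at its EC50 level; on the % scale 0 is the no-effect control and ±100 the full control effect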). The following applies: ME-180 (cervical carcinoma) AP-1-bla reporter, EGF-induced, beta-lactamase ratio, 5 h; series mostly up to 17.2 µM. In outline: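 In this screen, ME-180 cells in Opti-MEM with 0.5% dialyzed FBS received EC50 EGF and compound titrations for 5 h. AP-1 reporter beta-lactamase was detected via CCF4 ratio, giving AC50 for positive and negative modulators.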

For assay [14], the target named is Guanine nucleotide-binding protein G(i) subunit alpha-1 (Homo sapiens) (UniProt P63096). Briefly: qHTS Assay for Inhibitors of RGS12 GoLoco Motif Activity (Green Fluorophore) (AID 879).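 Further: 0% = labeled peptide with Gαi1 and full inhibition = labeled peptide alone without protein; negative values mean loss of peptide binding seen as reduced polarization.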 To be noted: Galphai1/FITC-RGS12 GoLoco peptide, fluorescence polarization; series mostly up to 57.1 µM. The essentials: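 Fluorescence polarization assay: 50 nM Gαi1 with 10 nM FITC-labeled RGS12 GoLoco peptide in 10 mM Tris pH 7.5, 150 mM NaCl, 0.1 mM GDP, 0.05% NP40, 10 min at room temperature with compound.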

The nature of assay [15]: qHTS Assay for Identification of Small Molecule Agonists for Thrombopoietin (TPO) Signaling Pathway (AID 917). Further: on the % scale 0 is the no-effect control and ±100 the full control effect. The following applies: TPO signaling pathway reporter cells, agonist qHTS, stimulated with TPO at its EC50; series mostly up to 38.5 µM. The essentials:
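Reporter: GpIIb promoter–luciferase in murine Ba/F3 expressing human TPO receptor. Pre-starved of IL-3 overnight; compounds with 26 pM TPO, 24 hrs, 37 C/5% CO2; luminescence read.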

Assay [16] concerns the target Pyruvate kinase (Leishmania mexicana) (UniProt Q27686). Description: qHTS Validation Assay for Inhibitors of Leishmania Mexicana Pyruvate Kinase (AID 945).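 Further: 0% = DMSO only neutral control wells.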 The following applies: purified L. mexicana pyruvate kinase, enzyme activity, E451W mutant enzyme; series mostly up to 57.5 µM. The essentials: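 Pyruvate kinase activity of E451W LmPYK (0.2 nM) was followed as ATP output after 1 h at room temperature with 0.5 mM PEP and 0.1 mM ADP, detected by PKLight luminescence.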

For assay [17], the target named is Pyruvate kinase PKM (Homo sapiens) (UniProt P14618). Briefly: qHTS Assay for Activators of Human Muscle Pyruvate Kinase (AID 954; active means well fitted curve in the direction sought with a large enough effect, not every such curve was filed as active;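 further: 0% = uninhibited enzyme and -100% = no enzyme or full thiadiazolimine inhibition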). To be noted: purified human muscle pyruvate kinase, luciferase-coupled luminescence, 1 h; series mostly up to 57.5 µM. In outline:
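Reaction: 0.1 nM purified PKM2 with 0.5 mM phosphoenolpyruvate and 0.1 mM ADP, room temperature, 1 h. Readout: luciferase-based ATP luminescence after stop reagent. Activators judged against a 0.3 nM enzyme column.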

For assay [18], the target named is Alpha-galactosidase A (Homo sapiens) (UniProt P06280). Briefly: Counterscreen for Glucocerebrosidase Inhibitors: qHTS Assay for Human alpha-Galactosidase at pH 4.5 (AID 992). Further: 0% is about no effect. To be noted: purified enzyme, fluorogenic substrate; series mostly up to 76.9 µM. In outline: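 Concentration-response curves (0.7 nM to 77 uM final) were modeled with the Hill equation to give AC50. Reactions: 2 nM enzyme, 80 uM fluorogenic alpha-galactoside, pH 4.5 citric acid buffer, 20 min, room temperature.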

In assay [19] the target is alpha-glucosidase (Oryza sativa, rice) (UniProt Q653V4). Briefly: Counterscreen for Glucocerebrosidase Inhibitors: qHTS Assay for Rice alpha-Glucosidase at pH 5.0 (AID 997).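 Further: 0% = full activity with enzyme and -100% = basal without enzyme.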 The following applies: rice alpha-glucosidase enzyme activity; series mostly up to 76.9 µM. In outline:
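Rice alpha-glucosidase (4 nM final) with 400 uM 4-methylumbelliferyl-alpha-D-glucopyranoside in citrate buffer pH 5.0, 20 min at room temperature, stopped at pH 10; fluorescence 365/440 nm, compounds 0.7 nM–77 uM, AC50 from Hill fits.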

In assay [20] the target is Tyrosyl-DNA phosphodiesterase 1 (Homo sapiens) (UniProt Q9NUW8). Description: Confirmation Assay for Inhibitors of Tyrosyl-DNA Phosphodiesterase (TDP1) (AID 489007). Further: potency means the concentration at half of the fitted maximal effect; nearly all actives have a fitted effect of over 40% in size. To be noted: recombinant human TDP1 enzymatic activity, dose-response. The essentials: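 Recombinant E. coli-expressed Tdp1 (1 nM final) was preincubated with compounds 15 min at room temperature, then reacted 5 min with 15 nM 5'-biotin/3'-phosphotyrosine-FITC DNA substrate; cleavage read as loss of AlphaScreen signal (10 ug/ml beads, 10 min).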
Tyrosyl-DNA phosphodiesterase 1 (Homo sapiens), sequence (Q9NUW8 whole entry, looked up): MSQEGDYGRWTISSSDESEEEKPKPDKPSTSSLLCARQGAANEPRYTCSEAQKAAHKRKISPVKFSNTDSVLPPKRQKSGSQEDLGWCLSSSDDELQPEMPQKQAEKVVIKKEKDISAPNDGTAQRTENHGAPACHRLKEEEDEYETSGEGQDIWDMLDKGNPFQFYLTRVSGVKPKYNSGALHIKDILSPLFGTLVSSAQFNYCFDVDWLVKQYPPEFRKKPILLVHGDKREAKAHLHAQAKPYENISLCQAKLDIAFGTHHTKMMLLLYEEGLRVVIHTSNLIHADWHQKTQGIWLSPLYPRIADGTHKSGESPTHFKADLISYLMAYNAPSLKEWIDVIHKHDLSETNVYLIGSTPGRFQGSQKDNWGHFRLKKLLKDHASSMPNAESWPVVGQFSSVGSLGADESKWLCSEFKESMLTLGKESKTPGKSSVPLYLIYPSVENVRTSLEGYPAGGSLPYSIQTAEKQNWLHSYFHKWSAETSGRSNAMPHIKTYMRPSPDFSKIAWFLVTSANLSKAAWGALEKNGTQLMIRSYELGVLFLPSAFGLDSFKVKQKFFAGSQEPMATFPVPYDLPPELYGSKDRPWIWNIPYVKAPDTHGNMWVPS

Cytochrome P450 2C9 (Homo sapiens), sequence (P11712 whole entry, looked up): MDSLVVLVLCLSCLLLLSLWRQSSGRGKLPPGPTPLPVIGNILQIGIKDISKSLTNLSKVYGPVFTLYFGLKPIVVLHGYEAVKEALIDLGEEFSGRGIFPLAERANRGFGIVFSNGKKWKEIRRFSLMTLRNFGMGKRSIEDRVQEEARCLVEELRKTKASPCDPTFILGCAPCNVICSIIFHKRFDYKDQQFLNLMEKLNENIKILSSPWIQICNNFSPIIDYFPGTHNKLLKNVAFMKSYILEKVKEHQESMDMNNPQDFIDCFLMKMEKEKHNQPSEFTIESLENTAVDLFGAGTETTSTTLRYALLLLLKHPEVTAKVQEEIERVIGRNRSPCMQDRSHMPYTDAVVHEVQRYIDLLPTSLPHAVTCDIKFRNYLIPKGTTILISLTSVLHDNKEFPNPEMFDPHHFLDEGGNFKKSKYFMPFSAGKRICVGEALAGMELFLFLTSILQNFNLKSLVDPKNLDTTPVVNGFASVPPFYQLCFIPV
Cytochrome P450 2C19 (Homo sapiens), sequence (P33261 whole entry, looked up): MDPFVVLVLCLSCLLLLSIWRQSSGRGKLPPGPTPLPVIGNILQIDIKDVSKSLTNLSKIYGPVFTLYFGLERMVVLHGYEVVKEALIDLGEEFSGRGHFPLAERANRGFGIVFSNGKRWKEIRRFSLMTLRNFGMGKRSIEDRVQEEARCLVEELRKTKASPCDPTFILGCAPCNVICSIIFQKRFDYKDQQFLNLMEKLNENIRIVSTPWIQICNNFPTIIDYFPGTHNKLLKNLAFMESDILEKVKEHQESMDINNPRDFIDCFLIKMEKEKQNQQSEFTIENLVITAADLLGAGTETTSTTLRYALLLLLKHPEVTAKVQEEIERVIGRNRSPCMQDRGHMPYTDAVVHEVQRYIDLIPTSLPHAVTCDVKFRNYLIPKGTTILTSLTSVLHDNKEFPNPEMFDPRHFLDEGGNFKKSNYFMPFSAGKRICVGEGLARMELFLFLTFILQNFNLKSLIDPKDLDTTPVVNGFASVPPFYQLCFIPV
Alpha-galactosidase A (Homo sapiens), sequence (P06280 whole entry, looked up): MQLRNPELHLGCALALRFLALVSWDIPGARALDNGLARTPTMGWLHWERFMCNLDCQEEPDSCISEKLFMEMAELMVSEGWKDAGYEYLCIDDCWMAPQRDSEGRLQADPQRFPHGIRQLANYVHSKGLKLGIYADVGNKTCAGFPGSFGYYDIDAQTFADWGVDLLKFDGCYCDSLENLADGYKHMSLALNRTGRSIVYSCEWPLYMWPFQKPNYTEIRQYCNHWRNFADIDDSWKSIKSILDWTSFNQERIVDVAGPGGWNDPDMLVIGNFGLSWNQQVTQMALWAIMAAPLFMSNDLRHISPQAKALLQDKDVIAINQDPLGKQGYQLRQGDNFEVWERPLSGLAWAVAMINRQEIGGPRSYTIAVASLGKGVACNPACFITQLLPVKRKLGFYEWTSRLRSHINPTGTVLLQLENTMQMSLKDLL
Guanine nucleotide-binding protein G(i) subunit alpha-1 (Homo sapiens), sequence (P63096 whole entry, looked up): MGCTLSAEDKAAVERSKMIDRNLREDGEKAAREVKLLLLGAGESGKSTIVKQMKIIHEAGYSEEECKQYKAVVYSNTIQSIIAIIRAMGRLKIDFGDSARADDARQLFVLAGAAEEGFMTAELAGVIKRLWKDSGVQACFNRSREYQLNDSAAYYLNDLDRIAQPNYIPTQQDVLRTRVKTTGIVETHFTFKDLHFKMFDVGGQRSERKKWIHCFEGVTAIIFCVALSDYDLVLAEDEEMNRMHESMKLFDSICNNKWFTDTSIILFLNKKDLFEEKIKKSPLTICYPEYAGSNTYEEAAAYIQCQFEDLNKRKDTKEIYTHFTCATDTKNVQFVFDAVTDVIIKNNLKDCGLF
Pyruvate kinase (Leishmania mexicana), sequence (Q27686 2-499 E452W): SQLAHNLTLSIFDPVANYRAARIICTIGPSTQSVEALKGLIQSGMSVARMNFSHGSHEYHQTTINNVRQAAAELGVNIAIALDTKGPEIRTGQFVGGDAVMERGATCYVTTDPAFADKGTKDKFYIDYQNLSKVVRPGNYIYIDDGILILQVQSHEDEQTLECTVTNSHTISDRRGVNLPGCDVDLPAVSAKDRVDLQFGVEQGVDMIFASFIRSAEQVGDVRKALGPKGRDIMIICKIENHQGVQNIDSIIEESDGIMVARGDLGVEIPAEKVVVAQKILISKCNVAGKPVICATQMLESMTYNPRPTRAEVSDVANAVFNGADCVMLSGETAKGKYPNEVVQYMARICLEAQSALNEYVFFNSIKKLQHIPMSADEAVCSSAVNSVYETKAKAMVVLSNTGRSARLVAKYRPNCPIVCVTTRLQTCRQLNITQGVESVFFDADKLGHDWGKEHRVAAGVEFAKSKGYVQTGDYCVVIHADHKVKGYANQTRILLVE
Pyruvate kinase PKM (Homo sapiens), sequence (P14618 whole entry, looked up): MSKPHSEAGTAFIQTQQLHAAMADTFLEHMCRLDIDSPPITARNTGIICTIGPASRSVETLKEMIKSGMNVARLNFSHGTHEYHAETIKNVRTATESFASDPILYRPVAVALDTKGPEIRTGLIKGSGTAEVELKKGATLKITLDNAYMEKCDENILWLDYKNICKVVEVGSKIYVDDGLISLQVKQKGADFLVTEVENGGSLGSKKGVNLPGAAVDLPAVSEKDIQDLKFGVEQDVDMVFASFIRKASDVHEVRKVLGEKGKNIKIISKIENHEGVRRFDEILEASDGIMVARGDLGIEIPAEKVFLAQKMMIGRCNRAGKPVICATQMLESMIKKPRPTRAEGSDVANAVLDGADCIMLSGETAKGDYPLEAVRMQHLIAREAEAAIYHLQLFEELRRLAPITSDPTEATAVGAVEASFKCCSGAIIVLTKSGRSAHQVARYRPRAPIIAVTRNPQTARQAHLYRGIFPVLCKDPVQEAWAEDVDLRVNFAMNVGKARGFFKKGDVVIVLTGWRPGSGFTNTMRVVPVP

In the case of `CO[C@@H]1C=CO[C@]2(C)Oc3c(C)c(O)c4c(O)c(c(C=NN5CCN(C)CC5)c(O)c4c3C2=O)NC(=O)C(C)=CC=C[C@H](C)[C@H](O)[C@H](C)[C@H](O)[C@H](C)[C@H](OC(C)=O)[C@H]1C`, in assay [1], the remaining parasite growth % (stronger effect = lower value) amounted to 5.75%. In addition, the activity, percent of control in assay [2] worked out at 4.21%. Also, the parasite growth, % of DMSO control in assay [3] came out at 5.98%. For the same compound, the parasite growth remaining, % of DMSO control (lower = more inhibition) in assay [4] was found to be 11.9%. Moreover, the parasite growth, % of control (lower = inhibition) in [5] worked out at 22.5%. Also, in assay [6], the growth, % of control stood at 5.71%.

Take `CC=C(/C(=C/C)c1ccc(O)cc1)c1ccc(O)cc1`: the values for the Potency in assay [7] and in [8] were 0.794 µM (active) and 3.16 µM (active), respectively.

Regarding `CN1[C@H](CC(=O)c2ccccc2)CCC[C@H]1C[C@@H](O)c1ccccc1`, the Potency entry in assay [7] and in [8] was “inactive” in each case.

On to `CCC(C)(C)C(=O)O[C@@H]1C[C@H](C)C=C2C=C[C@H](C)[C@@H](CC[C@H]3C[C@@H](O)CC(=O)O3)[C@H]21`, for which the compound was called inactive in assay [9], in assay [10] and in assay [11].

On to `FC(F)(F)c1ccccc1-c1ccc2ncnc(NC3CCNCC3)c2c1`, for which, in assay [7], the activity change, negative = inhibition was 12.9% [at 2.29 µM] (inactive). Also, the Potency in assay [8] is 3.98 µM (active). In assay [12], the activation was -6.93% (inactive).

Consider `O=c1cc(-c2cccc(O)c2)oc2cc(O)ccc12`, for which the Potency in [7] was 25.1 µM (active). Further, in assay [8], the Potency result is “inactive”.

With `C[C@@H](Cc1cccc(C(F)(F)F)c1)NCCOC(=O)c1ccccc1`, the Potency entry in [7] was “inactive”.

Consider `Nc1ncnc2c1ncn2[C@@H]1O[C@H](COP(=O)(O)O)[C@@H](O)[C@@H]1O`, for which the Potency result in assay [7] and in assay [8] was “inactive” each time.

For the compound `OCCOCCN1CCN([C@@H](c2ccccc2)c2ccc(Cl)cc2)CC1`, in assay [13], the outcome was inactive.

On to `C[C@@H](CN1c2ccccc2Sc2ccccc21)N(C)C`, for which the result in assay [14], in assay [15], in assay [16], in assay [17], in assay [18] and in assay [19] was inactive.

`C=C(C)[C@H]1CC[C@]2(CO)CC[C@]3(C)[C@@H](CC[C@H]4[C@@]5(C)CC[C@@H](O)C(C)(C)[C@@H]5CC[C@@]43C)[C@H]12`: the Potency in [12] was 1.26 µM (active).

As for `COc1ccc2c(c1)N(C[C@@H](C)CN(C)C)c1ccccc1S2`, in [12], the activation is -28.7% (inactive).

Take `O=C(O)[C@@H]1[C@@H]2C[C@H]3c4[nH]c5ccccc5c4CCN3C[C@@H]2CC[C@@H]1O`: the Potency entry in assay [8] was “inactive”.

With `COc1c(O)cc(O)cc1O`, the Potency in assay [20] was 8.91 µM (active).

As for `CC1=C(CCC(=O)O)c2cc3nc(cc4[nH]c(cc5[nH]c(cc1n2)c(C)c5C(C)O)c(C)c4C(C)O)C(C)=C3CCC(=O)O` (centres undefined), the Potency in assay [20] was 6.31 µM (active).

On to `COc1cccc(-c2nc(NCCc3c[nH]c4ccc(OC)cc34)c3ccccc3n2)c1`, for which the Potency is 0.794 µM (active) in assay [7] and 1.58 µM (active) in assay [8].

As for `Cc1cc2ccc(=O)oc2cc1OC[C@@H](O)C(C)(C)O`, the Potency entry in assay [7] and in assay [8] was “inactive” each time.

In the case of `Cc1cc(O)c(C=O)c2c1C(=O)Oc1c(COC(=O)/C=C/C(=O)O)c(O)c(C(=O)O)c(C)c1O2`, the Potency in assay [20] is 3.16 µM (active).

As for `C=Cc1c(C)c2cc3nc(cc4[nH]c(cc5nc(cc1[nH]2)C(C)=C5CCC(=O)O)c(CCC(=O)OC)c4C)[C@@]1(C)C3=CC=C(C(=O)OC)[C@H]1C(=O)OC` (tested in a mixture with another compound), the Potency in [7] was 1.26 µM (active).

For the compound `CC/C=C\C[C@H]1C(=O)CC[C@@H]1CC(=O)O`, the Potency result in assay [7] and in assay [8] was “inactive” each time.

Regarding `C/C(=C\CNc1ncnc2nc[nH]c12)CO`, the Potency result in [7] and in assay [8] was “inactive” in each case.

As to `Cc1cc(O)c(C=O)c2c1C(=O)Oc1c(C)c(O)c3c(c1O2)C(O)OC3=O` (centres undefined), in [20], the Potency was 5.62 µM (active).
